From PubChem
Hits are enriched below; roughly 2.7% of the tested compounds scored in any of these assays.
CF NFkB inh: cystic fibrosis NF-kB activation inhibition; inhibition, % at 5 µM; AID 588850; 360,000 compounds, 0.86% hits; KKLEB NF-kB-GFP reporter, PAF-induced, GFP fluorescence overnight;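 active = at least 50% inhibition at 5 µM, scaled per plate between neutral and stimulator controls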;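 note: PAF is a Pseudomonas aeruginosa culture filtrate used as stimulus; plate controls were PAF-stimulated DMSO wells for no effect and unstimulated DMSO wells for full effect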
Peg3 promoter: reduces Peg3 promoter-driven luciferase expression in HeLa; HeLa PEG-Prom luciferase reporter, luminescence, overnight; inhibition, % at 20 µM; 360,000 compounds, 1.7% hits; AID 588405;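 active = inhibition of at least 50% at 20 µM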
Shn3 inh set2: inhibitors of Schnurri-3 3'UTR reporter in osteoblasts | Clone20 osteoblast Shn3 3'UTR firefly luciferase, 24 h | inhibition, % at 12.5 µM | 360,000 compounds, 0.52% hits;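 active = mean inhibition of at least 75% with every replicate also reaching 75%; inconclusive = mean inhibition at least 75% but some replicate below; inactive = mean inhibition below 75%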;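 note: 0% = median of neutral control wells and 100% = pilot-screen positive control compound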
TRPM1 prom inh: inhibitors of MITF-driven TRPM1 promoter in melanoma cells. SK-MEL-5 TRPM1 promoter luciferase, 24 h. inhibition, % at 12.5 µM. 330,000 compounds, 0.83% hits;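 active = mean inhibition across replicates of 60% or more, whatever share of single replicates reaches that level; inconclusive = some that reach 60%, reason not given; inactive = mean inhibition across replicates below 60%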
KKLEB tox: counter-screen for CF NF-kB inhibitors: cytotoxicity; KKLEB CF airway cells viability, ATPlite luminescence, overnight; active compounds read low; cells stimulated with P. aeruginosa culture filtrate; activity change (cytotoxicity), % at 5 µM; 360,000 compounds, 0.36% hits; AID 602141;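 active = corrected activity change at or below -50% at 5 µM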
HIF-2a inh: HIF-2a inhibition. 360,000 compounds, 0.72% hits. 786-0 RCC cells HIF-2a reporter, luciferase luminescence, overnight. inhibition, % at 18.8 µM;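 active = inhibition of the luminescence signal of 40% or more relative to plate controls, in a single-dose primary screen at 18.75 µM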
An asterisk follows results filed as active.

For CN(C)c1cccc(C(=O)N2CCCC(CCC(=O)NCc3ccccc3F)C2)c1 (configuration not stated) the results were CF NFkB inh -17.7, Peg3 promoter -13.1, Shn3 inh set2 14.6, TRPM1 prom inh -2.3, KKLEB tox 5.8 and HIF-2a inh -60.6.
Screening Clc1ccc(C2=C3CCCCn4c(-c5ccccc5)c[n+](c43)C2)cc1 returned CF NFkB inh -12.3, Peg3 promoter 17.2, Shn3 inh set2 8.4, TRPM1 prom inh -1.1, KKLEB tox 8.3 and HIF-2a inh 22.1.
CCN(CC)C(=O)c1oc2ccc(S(=O)(=O)N3CC(C)CC(C)C3)cc2c1C (configuration not stated) was read as CF NFkB inh 3.6, Peg3 promoter 30.8, Shn3 inh set2 90.6*, TRPM1 prom inh 31.6, KKLEB tox 8.1 and HIF-2a inh 18.8.
For COCOCCn1cc(CN2CCS(=O)(=O)N(Cc3ccc(-c4ccc(OC)nc4)cc3)C(C(C)C)C2=O)nn1 (configuration not stated) the results were CF NFkB inh -17.6, Peg3 promoter -15.1, Shn3 inh set2 24.3, KKLEB tox 22.8 and HIF-2a inh -20.5.
For Cc1c(C(=O)NCc2ccccc2)oc2ccc(S(=O)(=O)N3CCC4(CC3)OCCO4)cc12 the results were CF NFkB inh -6.9, Peg3 promoter 16.7, Shn3 inh set2 16.5, TRPM1 prom inh 10.0, KKLEB tox -5.1 and HIF-2a inh 10.3.
COc1ccc(NC(=O)Nc2ccc3c(c2)C(=O)N([C@H](C)CO)C[C@H](C)[C@@H](CN(C)Cc2ccc(Cl)c(Cl)c2)OCCCC[C@@H](C)O3)cc1 was read as CF NFkB inh 22.3, Peg3 promoter 86.2*, Shn3 inh set2 27.8, KKLEB tox -2.7 and HIF-2a inh -12.1.
`Cc1ccnc(N2C(=O)c3cccc4c([N+](=O)[O-])ccc(c34)C2=O)c1` gave CF NFkB inh -5.4, Peg3 promoter 107.6*, Shn3 inh set2 47.3, TRPM1 prom inh 12.7, KKLEB tox -4.6 and HIF-2a inh 17.8.
Screening Cc1ccc(NC(=S)N2CCCC(CO)C2)c(C)c1 (configuration not stated) returned CF NFkB inh -19.7, Peg3 promoter -52.3, Shn3 inh set2 -10.9, TRPM1 prom inh 3.7, KKLEB tox 3.9 and HIF-2a inh -55.0.
Screening COc1ccc(S(=O)(=O)Nc2cc(SCC(=O)O)c(O)c3ccccc23)cc1 returned CF NFkB inh 78.5*, Peg3 promoter 10.3, Shn3 inh set2 12.9, TRPM1 prom inh 68.4*, KKLEB tox -21.1 and HIF-2a inh -2.5.
Screening COc1ccc(CNC(=O)c2c(C)oc3c2C(=O)c2ccccc2C3=O)cc1 returned CF NFkB inh 89.9*, Peg3 promoter 102.1*, Shn3 inh set2 76.2, TRPM1 prom inh 104.0*, KKLEB tox -82.0* and HIF-2a inh 72.7*.
`CC(C)n1nc(C(=O)Nc2ccc3c(c2)OCO3)c2ccccc2c1=O` gave CF NFkB inh -2.1, Peg3 promoter -127.8, Shn3 inh set2 -16.2, TRPM1 prom inh -13.8, KKLEB tox -3.0 and HIF-2a inh -141.0.
Cc1ccc(-c2ccccc2)n1-c1ccc(C(=O)O)cc1 was read as CF NFkB inh 15.9, Peg3 promoter -8.8, Shn3 inh set2 -9.4, TRPM1 prom inh -12.3, KKLEB tox 7.3 and HIF-2a inh 10.0.
Cc1ccc(-c2nn(-c3cc(N4CCNCC4)ccc3[N+](=O)[O-])c(=O)c3ccccc23)cc1 was read as CF NFkB inh 14.5, Peg3 promoter 102.2*, Shn3 inh set2 28.8, TRPM1 prom inh 46.5, KKLEB tox -27.8 and HIF-2a inh 17.1.
Screening COc1ccc(NC(=S)NNc2ccc([N+](=O)[O-])cc2S(=O)(=O)Nc2ccc(C)cc2C)cc1 returned CF NFkB inh 46.1, Peg3 promoter 52.5*, Shn3 inh set2 25.0, TRPM1 prom inh 3.5, KKLEB tox -29.4 and HIF-2a inh -4.3.
For O=C(Nc1nc(-c2ccccn2)cs1)c1cccc(-n2cnnn2)c1 the results were CF NFkB inh 1.9, Peg3 promoter 39.9, Shn3 inh set2 97.6*, TRPM1 prom inh 41.8, KKLEB tox 3.1 and HIF-2a inh 3.1.
For CCOC(=O)CSc1ccc(C(=O)N2CCN(C)CC2)cc1[N+](=O)[O-] the results were CF NFkB inh -6.9, Peg3 promoter 104.2*, Shn3 inh set2 7.7, TRPM1 prom inh -8.6, KKLEB tox 3.7 and HIF-2a inh 1.5.
`CC(NC(=O)/C(C#N)=C/c1ccc([N+](=O)[O-])o1)c1ccccc1` (configuration not stated) gave CF NFkB inh -52.3, Peg3 promoter 103.2*, Shn3 inh set2 94.3*, TRPM1 prom inh 58.3, KKLEB tox 18.5 and HIF-2a inh 78.2*.
COc1ccc(NC(=O)CSc2nc3c(sc4ccccc43)c(=O)n2CCCN2CCCC2)cc1 was read as CF NFkB inh -3.0, Peg3 promoter 69.1*, Shn3 inh set2 -4.6, TRPM1 prom inh 82.6*, KKLEB tox -6.5 and HIF-2a inh -18.1.
`C/C(=N\NC(=O)C1(C)CC1(Br)Br)c1cccc(NC(=O)c2ccc(C)o2)c1` (configuration not stated) gave CF NFkB inh 6.9, Peg3 promoter 62.0*, Shn3 inh set2 0.8, TRPM1 prom inh 5.7, KKLEB tox 0.5 and HIF-2a inh -60.2.
Screening COc1cc2nc(NCC3CCCO3)n3nc(-c4cccnc4)nc3c2cc1OC (configuration not stated) returned CF NFkB inh -29.5, Peg3 promoter 54.7*, Shn3 inh set2 4.8, TRPM1 prom inh 1.4, KKLEB tox -4.9 and HIF-2a inh 13.5.
CCCN(C(=O)CSc1nnc(-c2ccncc2)n1CCC)c1c(N)n(Cc2ccccc2)c(=O)[nH]c1=O was read as CF NFkB inh 1.5, Peg3 promoter 10.6, Shn3 inh set2 -5.8, KKLEB tox -4.6 and HIF-2a inh -9.4.
`CN(CCc1cn[nH]c1)C(=O)C1CCC(=O)N(CC2CCCCC2)C1` (configuration not stated) gave CF NFkB inh 0.3, Peg3 promoter 22.0, Shn3 inh set2 0.3, TRPM1 prom inh 4.5, KKLEB tox 3.9 and HIF-2a inh 10.7.
For O=C1N(c2ccccc2)C[C@@H]2C[C@@H](c3cccs3)N3CCC[C@@]123 the results were CF NFkB inh -3.3, Peg3 promoter 72.9*, Shn3 inh set2 47.9, TRPM1 prom inh 3.0, KKLEB tox 13.1 and HIF-2a inh -2.8.
Screening CCc1ccc(Nc2nnc(SCC(=O)NCCN3C(=O)CSC3=O)s2)cc1 returned CF NFkB inh -7.4, Peg3 promoter -132.6, Shn3 inh set2 -39.8, TRPM1 prom inh -27.1, KKLEB tox -12.4 and HIF-2a inh -127.3.
Screening COc1cc2ccccc2nn1 returned CF NFkB inh 7.1, Peg3 promoter -8.9, Shn3 inh set2 -23.4, TRPM1 prom inh -4.7, KKLEB tox -11.3 and HIF-2a inh 3.1.
O=C(NCCC1CCCCN1S(=O)(=O)c1ccccc1)C(=O)Nc1ccc(F)cc1F (configuration not stated) was read as CF NFkB inh 2.7, Peg3 promoter 10.3, Shn3 inh set2 28.4, TRPM1 prom inh 16.1, KKLEB tox -17.1 and HIF-2a inh 18.9.
